# Measurements reported in PubChem BioAssay (NCATS).
# Inconclusive results are not listed. Unmarked numbers belong to inactive results. Activity calls are given as the source filed them. Calls come from the whole dose curve; as a rule, active = well fitted cell-killing curve with a large enough effect; inconclusive = small, poorly fitted or top-dose-only effect, or effect the other way; inactive = no such curve, though single readings can be large or run the other way.
# Test: Quantitative highthroughput screen to assess conditional lethalithy of SEM cells grown in RPMI1640 with dialyzed fetal bovine serum (RPMI+ds) (AID 1963884); note: nearly all actives have a fitted effect of over 35% in size
# Details: SEM B-ALL cells, RPMI+dialyzed FBS, CellTiter-Glo viability, 48 h; series mostly up to 45.8 µM; viability: at the top concentration
# Source text: Assay Provider: Jason Cantor Ph.D.
# Department of Biochemistry
# University of Wisconsin-Madison, Madison, WI, USA
# Chemical screening studies have identified drug sensitivities across hundreds of cancer cell lines but most putative therapeutics fail to translate. Discovery and development of drug candidates in models that more accurately reflect nutrient levels in human blood is a major challenge. Here we performed high-throughput screens in conventional versus Human Plasma-Like Medium (HPLM) to identify compounds that were "missed" when screening using the artificial culture condition. Sets of conditional anticancer compounds spanned phases of clinical development and included non-oncology drugs were assessed. […] We also traced conditional phenotypes for several chemotherapeutics to availability of HPLM-specific metabolites and confirmed others for compounds whose reported targets are encoded by nonessential genes. Our findings establish generalizable strategies for exploiting conditional lethality in HPLM to reveal therapeutic candidates and mechanisms of action in cancer cells.
# Described herein are the results of each viability screens against three cell lines: NOMO1 (an acute myeloid leukemia cell line); P12-Ichikawa (a T-cell acute lymphoblastic leukemia); and SEM (a B-cell ALL). Each assay was screened using 3 different cell culture media: homemade human plasma-Like medium with 10% dialyzed fetal bovine serum (HPLM+ds); RPMI1640 with 10% untreated FBS and 5mM glucose (RPMI+s); and RPMI1640 with 10% dialyzed fetal bovine serum and 5 mM glucose (RPMI+ds).
# PROTOCOL TABLE (as described by Inglese J, Shamu CE and Guy RK. 2007)
# SEQUENCE No. (e.g., 1, 2, 3, etc.); […] (e.g., Cells, Incubation, Reagent, etc.); VALUE and DESCRIPTION.
# 1; Cells; 5 uL; white, solid bottom 1536-well Greiner assay plate.
# 2; Compounds; 23 nL; Kalypsis pin tool (Wako USA) equipped with a 1536-well pin head to transfer to the assay plates.
# 3; Incubation; 48 hours; 37C incubation.
# 4; Reagent; 3 uL; CellTiter Glo (Promega).
# 5; Incubation; 5 min, room temperature
# 6; Detection; Luminescence, Viewlux PerkinElmer.
# NOTES (numbers refer to Sequence numbers above)
# 1. Briefly, 5 ul of cell reagent was dispensed using a Multidrop Combi Dispenser. The NOMO1 and SEM cells were plated at 500 cells/well and the P12-Ichikawa line at 1000 cells/well.
# 2. After seeding the cells, 23 nL of MIPE 4.1 library compounds (in DMSO) were added to each plate using a Kalypsys 1536 Pintool dispenser. Bortezomib at final concentration of […] and DMSO were added to each plate as positive and negative controls respectively. For each screen, MIPE 4.1 compounds were added over an eleven-point concentration range […] in 3-fold dilutions.
# 3. Each plate was covered with a stainless steel gasketed lid to prevent evaporation and incubated for 48 hour at 37C, 95% relative humidity, and 5% CO2.
# 4-5. Three microliter CellTilter-GloTM luminescent substrate mix (Promega) reagent was added to the assay plate and incubated at room temperature for 5 min.
# 6. The luminescence signal was measured using a ViewLux (PerkinElmer) multiplate reader with a 2 second exposure time per plate. Data for each compound were normalized as percent viability such that measurements for DMSO and the empty well controls in each plate were defined as 100% and 0%, respectively.
# Potency is the fitted concentration of half-maximal effect.
Structure (SMILES),viability [%],Potency
Cc1nc(-c2ccc(-c3ccc(C(=O)N4CCc5cc6c(cc54)C4(CCN(C)CC4)CO6)cc3)c(C)c2)no1,104,
Cc1cccc(C)c1NC(=O)CN1CCCC1=O,73.6,
COc1cc(C(=O)N2CC[C@@H](O)[C@@H](N)C2)cc2nc(-c3cc4ccccc4n3CC3CC3)n(C)c12,,0.831 µM (active)
COc1ccc2c(c[n+](C)c3c4cc5c(cc4ccc23)OCO5)c1OC,,9.35 µM (active)
CCN1C[C@]2(OC(=O)c3ccccc3NC(C)=O)CC[C@H](OC)[C@@]34[C@H]5CC6[C@@H](OC)C[C@](O)(C(C[C@@H]23)[C@@H]14)[C@@]5(O)[C@@H]6OC,89,
CN(C)CCc1ccc(O)cc1,81.6,
N[C@@H](Cc1ccc(N(CCCl)CCCl)cc1)C(=O)O,,2.96 µM (active)
O=[N+]([O-])c1ncc[nH]1,52.2,
Oc1ccc2c3c1O[C@H]1c4[nH]c5c(c4C[C@@]4(O)[C@@H](C2)N(CC2CC2)CC[C@]314)C[C@@]1(O)[C@H]2Cc3ccc(O)c4c3[C@@]1(CCN2CC1CC1)[C@H]5O4,111,
O=C(O)CNC(=O)c1c(O)c2ccccc2n(Cc2ccccc2)c1=O,104,
CCOc1ccccc1-n1c(C(C)N2CCN(C(=O)COc3ccc(Cl)cc3)CC2)nc2ccccc2c1=O (stereo not given),,0.588 µM (active)
NC1CC1c1ccccc1 (stereo not given),93.7,
CC(C)(C)[C@]1(O)C[C@@H]2OC(=O)C[C@@]23C(=O)O[C@@H]2OC(=O)[C@H](O)C213 (stereo not given in full),106,
CC(=Cc1csc(C)n1)[C@@H]1C[C@H]2O[C@]2(C)CCC[C@H](C)[C@@H](O)[C@@H](C)C(=O)C(C)(C)[C@@H](O)CC(=O)O1,14.5,
C[C@]12CC[C@H](O)CC1=CC[C@H]1[C@H]3CCC(=O)[C@@]3(C)CC[C@@H]12,105,
C[C@@H]1[C@H](O)[C@@H](C)C=CC=CCCC=CC=CC=CC=C[C@H](O[C@H]2O[C@@H](C)[C@H](O)[C@@H](N)[C@@H]2O)CC2O[C@](O)(C[C@@H](O)[C@H](O)CC[C@@H](O)C[C@@H](O)C[C@@H](O)CC(=O)O[C@H]1C)C[C@H](O)[C@H]2C(=O)O,105,
C[C@]12COC(=O)C[C@@H]1CC[C@@H]1[C@H]2CC[C@@]2(C)[C@H]1CC[C@]2(C)O,80.9,
Clc1ccccc1C(c1ccccc1)(c1ccccc1)n1cccn1,120,
Cn1cc(C2=C(c3cn(C4CCN(Cc5ccccn5)CC4)c4ccccc34)C(=O)NC2=O)c2ccccc21,,5.9 µM (active)
CC(=O)N(C)c1cccc(-c2ccnc3c(C(=O)c4cccs4)cnn23)c1,98.6,

Structure (SMILES),viability [%],Potency
COc1ccc2c(c1OC)CN1CCc3cc4c(cc3C1C2)OCO4 (stereo not given),,0.469 µM (active)
Cc1c(N)nc([C@H](CC(N)=O)NC[C@@H](N)C(N)=O)nc1C(=O)N[C@H](C(=O)N[C@@H](C)[C@H](O)[C@@H](C)C(=O)N[C@@H](C(=O)NCCc1nc(-c2nc(C(=O)NCCC[S+](C)C)cs2)cs1)[C@@H](C)O)C(O[C@H]1O[C@H](CO)[C@H](O)[C@@H](O)[C@@H]1O[C@H]1O[C@H](CO)[C@@H](O)[C@H](OC(N)=O)[C@H]1O)c1cnc[nH]1 (stereo not given in full),,4.18 µM (active)
CC(C)(O)C(=O)Nc1ccc([N+](=O)[O-])c(C(F)(F)F)c1,103,
C[C@H]1CCCC=CC2C[C@H](O)C[C@@H]2[C@H](O)C=CC(=O)O1 (stereo not given in full),1.62,
O=C1CC[C@@]2(O)[C@H]3Cc4ccc(O)c5c4[C@@]2(CCN3CC2CC2)[C@H]1O5,103,
CC[C@@H]1[C@@H](C)O[C@@](O)([C@@H](C)[C@H](O)[C@H](C)[C@H]2OC(=O)C=CC=C[C@@H](C)[C@@H]([C@@H](C)[C@@H](O)[C@H](C)[C@@]3(O)C[C@H](O[C@H]4C[C@H](O)[C@H](O)[C@H](C)O4)[C@H](CC)[C@@H](C)O3)OC(=O)C=CC=C[C@@H]2C)C[C@H]1O[C@H]1C[C@H](O)[C@H](O)[C@H](C)O1,,1.87 µM (active)
CCc1c(C(=O)C(N)=O)c2c(OCC(=O)O)cccc2n1Cc1ccccc1,89.2,
C[C@H]([C@H](O)CCC(C)(C)O)[C@H]1CC[C@@]2(O)C3=CC(=O)[C@@H]4C[C@@H](O)[C@@H](O)C[C@]4(C)[C@@H]3CC[C@]12C,124,
C[C@@H]1CC[C@@]2(OC1)O[C@H]1C[C@H]3[C@@H]4CC=C5C[C@@H](O[C@@H]6O[C@H](CO)[C@@H](O[C@@H]7O[C@@H](C)[C@H](O)[C@@H](O)[C@@H]7O)[C@H](O)[C@@H]6O[C@@H]6O[C@@H](C)[C@H](O)[C@@H](O)[C@@H]6O)CC[C@]5(C)[C@@H]4CC[C@]3(C)[C@@H]1[C@H]2C,,14.8 µM (active)
CN1C(=O)CCS(=O)(=O)C1c1ccc(Cl)cc1 (stereo not given),91.7,
COc1ccc2c(c1)[C@]13CCCCC1C(C2)N(C)CC3 (stereo not given in full),108,
C1=C2CCCN[C@H]2[C@@H]2C[C@H]1[C@@H]1CCCCN1C2,98.5,
COc1ccc(C(=O)c2c(C)n(CCN3CCOCC3)c3ccccc23)cc1,89.4,
CC(N[C@H]1C[C@H]1c1ccccc1)c1ccc2c(c1)OCCO2 (stereo not given in full),87.5,
C[C@@H]1[C@@H](C(=O)C[C@H]2O[C@@H]3O[C@]4(C)CC[C@@H]5[C@H](C)CC[C@@H]([C@H]2C)[C@@]35OO4)O[C@@H]2O[C@]3(C)CC[C@H]4[C@H](C)CC[C@@H]1[C@@]24OO3,,23.5 µM (active)
CC=C(C)C(=O)O[C@H]1C(C)=C2[C@@H]3OC(=O)[C@@](C)(O)[C@@]3(O)[C@@H](OC(=O)CCC)C[C@](C)(OC(C)=O)[C@@H]2[C@@H]1OC(=O)CCCCCCC,,0.0332 µM (active)
c1ccc2c(CN3CCNCC3)cccc2c1,71.3,
C[C@]12CCC(=O)C(O)=C1CC[C@@H]1[C@H]3CCC(=O)[C@@]3(C)CC[C@@H]12,97.1,
CO[C@H]1CCC(O[C@H]2C[C@H]([C@]3(C)CC[C@]4(C[C@H](O)[C@@H](C)[C@@H]([C@@H](C)C=C(C)C(=O)[C@H](C)C[C@H](C)C(=O)O)O4)O3)O[C@]3(O[C@@H]([C@H]4O[C@@](O)(CO)[C@H](C)C[C@H]4C)C[C@H]3C)[C@H]2C)O[C@H]1C (stereo not given in full),,1.32 µM (active)
CN(C)CCN(C)CCc1ccc(Cl)c(Cl)c1,97.2,
